Cytotoxicity data for 100 compounds are collected here from PubChem BioAssay AID431 (Sanford-Burnham Center for Chemical Genomics, 2006).

The structures appear in SMILES notation. About 1,100 (1.7%) of roughly 63,000 compounds were called active. The entries come from a sample that favours actives as a whole. Entries with a potency or affinity are not part of this list. Values without a mark were called inactive.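 The calls were made as follows: active = compounds whose percent cytotoxicity in the single-dose primary screen, scaled between solvent and toxic-drug controls, exceeds 50; inactive = the rest.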

This assay is described as follows: viability loss of HPDE-C7K cells – cell-based, fluorescence, HTS, primary screen (AID 431).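 Also: 0% = DMSO solvent wells and 100% = doxorubicin-treated wells.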 Conditions: HPDE-C7K KRASV12 cells, Alamar Blue viability, 48 h; at 10 µM; hits give high values. (In general: Alamar Blue is a resazurin reagent that responds to reducing activity.)
For the compound `O=C(c1ccc(S(=O)(=O)N2CCCC2)cc1)N1CCN(Cc2ccc3c(c2)OCO3)CC1`, the cytotoxicity is 4.3%.

For `Cc1ccc(-n2c3c(cc(C(=O)Nc4cccc(C)n4)c2=O)C(=O)CCC3)cc1`, the cytotoxicity is -27.1%.

On to `CCOC(=O)C1CCN(c2ncnc3c2oc2ccc(Cl)cc23)CC1`, for which the cytotoxicity is 6.4%.

Consider `O=S(=O)(NC1CCCC1)c1ccccc1Cl`, for which the cytotoxicity is -5.7%.

`Cc1onc(-c2ccccc2)c1C(=O)N1CCCN(C(=O)c2c(-c3ccccc3)noc2C)CC1`: the cytotoxicity is -5.2%.

As for `CN(C)c1ccc(-c2nn3c(-c4cccnc4)nnc3s2)cc1`, the cytotoxicity is -11.9%.

Consider `CCOC(=O)c1ccccc1NC(=O)Cn1c(-c2nonc2N)nc2ccccc21`, for which the cytotoxicity is 58.5% (active).

With `CCCn1c(=N)n(CC(O)COc2cccc(C)c2)c2ccccc21` (stereo not given), the cytotoxicity is 12.4%.

In the case of `Cc1ccc(NC(=O)CCNS(=O)(=O)c2ccc3c(c2)oc(=O)n3C)cc1`, the cytotoxicity was -10.2%.

Consider `COc1ccc(CCNC(=O)CSc2nnnn2-c2ccccc2OC)cc1OC`, for which the cytotoxicity is 6.4%.

`Brc1ccc(-c2nc(-c3ccncc3)no2)o1`: the cytotoxicity is 0.3%.

Regarding `COc1ccc2nc(-c3ccccc3)[nH]c2c1`, the cytotoxicity was -5.2%.

Turning to `O=C(OCc1nnc(-c2ccccc2)o1)c1ccc2c(c1)OCCO2`, the cytotoxicity is 5.4%.

In the case of `COc1cccc(C2=NOC(C(=O)NC(C)C)C2)c1` (stereo not given), the cytotoxicity is -9.8%.

In the case of `CC(C)(C)OC(=O)N1CCC(c2c(C(=O)O)cnn2-c2ccccc2Cl)CC1`, the cytotoxicity is 1%.

As for `CCOC(=O)C1CCCN(S(=O)(=O)Cc2ccccc2)C1` (stereo not given), the cytotoxicity is -14.4%.

As for `COc1ccc(C2CC(=O)c3c(C)nc(N4CCN(Cc5ccccc5)CC4)nc3C2)cc1OC` (stereo not given), the cytotoxicity was 39.3%.

For `Nc1nonc1C(=O)NCCNCc1ccccc1OCc1ccccc1F`, the cytotoxicity is 0.9%.

As to `CCC(=O)Nc1ccc2c(c1)ncn2-c1ccccc1OC`, the cytotoxicity was -32.9%.

Consider `COC(=O)c1cc2ccsc2n1Cc1nc(-c2ccc(OC)cc2)oc1C`, for which the cytotoxicity was 11.1%.

For the compound `O=C(O)c1ccccc1C(=O)N1CCN(c2cccc(Cl)c2)CC1`, the cytotoxicity was 0.5%.

For the compound `CCOC(=O)c1sc(NC(=O)c2ccc(CC)s2)nc1C`, the cytotoxicity was 4.6%.

On to `CCOc1ccccc1NC(=O)CN(c1cc(C)cc(C)c1)S(=O)(=O)c1c(C)noc1C`, for which the cytotoxicity is -9.2%.

With `O=CNC1CCCc2c1[nH]c1ccc(Cl)cc21` (stereo not given), the cytotoxicity is 12.8%.

On to `Cc1cc(C)nc(Nc2n[nH]c(COc3ccc(Cl)cc3)n2)n1`, for which the cytotoxicity was 1.1%.

For `CCCCOc1ccccc1C1CC(=O)NC2=C1C(=O)CCC2` (stereo not given), the cytotoxicity is 60.3% (active).

On to `COc1ccccc1C(=O)Nc1ccc(S(=O)(=O)Nc2cc(C)on2)cc1`, for which the cytotoxicity is 3.1%.

As for `COc1ccc(NC(=O)CC2C(=O)N(c3ccc(OC)cc3)C(=O)N2CCN2CCN(C)CC2)cc1` (stereo not given), the cytotoxicity was -7.8%.

As to `CC(C)Cc1nc(N2CCCCC2)c(C#N)c2c1CCC2`, the cytotoxicity is 16.1%.

For the compound `CCCNc1nc2c(c(=O)[nH]c(=O)n2C)n1Cc1ccc(F)cc1`, the cytotoxicity was 8.2%.

`COc1cc(NC(=O)c2ccccc2)c(OC)cc1NC(C)=O`: the cytotoxicity was -2.1%.

Regarding `C=CCn1cnc2c(c1=O)c1nc3ccccc3nc1n2-c1ccc(Cl)cc1`, the cytotoxicity was 0.8%.

Take `Cc1cc(N2CCN(C(=O)c3ccco3)CC2)n2nc(-c3cccc(Cl)c3)cc2n1`: the cytotoxicity is 2%.

In the case of `COc1ccc(-c2nnc(COc3ccc4ccccc4c3)o2)cc1OC`, the cytotoxicity was -1.8%.

For the compound `COc1ccc(C(CC(=O)O)NS(=O)(=O)c2ccc(C)cc2)cc1OC` (stereo not given), the cytotoxicity was -5.1%.

As for `COc1cc2c(C#N)c(N3CCCCC3)nc(N)c2c(N)n1`, the cytotoxicity is 56.9% (active).

With `C=CCn1c(N)c(C(=O)NCc2ccco2)sc1=S`, the cytotoxicity was 7.1%.

For the compound `Cc1ccc2nsnc2c1S(=O)(=O)N1CCN(C(=O)C2CCCO2)CC1` (stereo not given), the cytotoxicity is -15.6%.

Take `Cc1cc(=O)c2cc(Cl)ccc2[nH]1`: the cytotoxicity was -4.6%.

On to `Clc1ccc(-c2ccc(-c3nn4c(-c5ccco5)nnc4s3)o2)cc1`, for which the cytotoxicity is -10%.

`O=C(COC(=O)c1ccc2c(c1)OCO2)NCc1ccc(Cl)cc1`: the cytotoxicity was 8.3%.

With `CCc1cc2c(N3CCCCC3)ncnc2s1`, the cytotoxicity is -10.5%.

Turning to `O=C(CCCn1c(=S)[nH]c2cc3c(cc2c1=O)OCO3)N1CCN(c2ccccc2)CC1`, the cytotoxicity was -7.8%.

As for `O=C(CN1C(=O)CCS(=O)(=O)c2ccccc21)Nc1cccc(Cl)c1`, the cytotoxicity was 2.5%.

For the compound `CCC(=O)N1c2ccccc2NC2=C(C(=O)CC(c3ccco3)C2)C1c1ccco1` (stereo not given), the cytotoxicity is 7.6%.

As to `Cc1noc(C)c1CSc1ncnc2ccccc12`, the cytotoxicity was 18.6%.

Regarding `Cc1cccc2sc(NC(=O)CNS(=O)(=O)c3ccc(Br)s3)nc12`, the cytotoxicity is -11.6%.

Turning to `CCn1c2ccccc2c2cc(NC(=O)N3CCOCC3)ccc21`, the cytotoxicity is -7.1%.

As for `O=S(=O)(c1ccc(F)cc1)N1CCC(N2CCN(c3ccccc3)CC2)CC1`, the cytotoxicity is 16.8%.

As to `O=C(Nc1ccccc1C(=O)NCc1ccco1)c1ccco1`, the cytotoxicity was 7.2%.

With `CC(C)Oc1cccc(C(=O)Nc2ccccc2N2CCOCC2)c1`, the cytotoxicity was -2.7%.

For the compound `CCOC(=O)N1CCN(C(=O)c2c(O)c3cccc4c3n(c2=O)CC4)CC1`, the cytotoxicity is -3%.

Take `CCCCc1c(C)nc(N)[nH]c1=O`: the cytotoxicity is 1.6%.

For `O=C(CSc1nnc(-c2ccc(O)cc2)n1Cc1ccco1)c1cccs1`, the cytotoxicity is 2.5%.

As for `CN1CCCC(OC(=O)c2cc(Cl)ccc2Cl)C1` (stereo not given), the cytotoxicity is -23.9%.

`Cc1[nH]c(-c2ccco2)nc1C(=O)O`: the cytotoxicity was 1.6%.

`O=C(Nc1ccc(N2CCN(C(=O)c3ccco3)CC2)c(Cl)c1)c1cccs1`: the cytotoxicity is -1%.

Turning to `O=C(CSc1nc2ccccc2s1)Nc1ncccn1`, the cytotoxicity is -2%.

Consider `O=c1[nH]c(=O)n([C@H]2C[C@H](O)[C@@H](CO)O2)cc1F`, for which the cytotoxicity is 55.6% (active).

For `COc1cc(C2CC(=O)C=C(O)C2)cc(OC)c1OC` (stereo not given), the cytotoxicity is -10%.

Regarding `CCCCn1c(-c2nonc2NC(=O)c2ccccc2Cl)nc2ccccc21`, the cytotoxicity was 53.9% (active).

On to `COc1ccc(C(C)=O)cc1COC(=O)c1c(C)noc1C`, for which the cytotoxicity is 18.5%.

For the compound `O=C(c1ccco1)N1CCN(C(=O)c2cc(-c3ccncc3)nc3ccc(Br)cc23)CC1`, the cytotoxicity is 1.3%.

For the compound `c1ccc2c(c1)CCN2CCN1CCc2ccccc21`, the cytotoxicity is 1.1%.

With `CCOC(=O)c1ccccc1NC(=O)c1cccs1`, the cytotoxicity is -12.9%.

As to `CN(C)c1ccc(/C=[N+](\[O-])C2SC(=S)N(C)C2(C)C)cc1` (stereo not given), the cytotoxicity was -16.8%.

As to `COC(=O)c1ccc2c(=O)n(CCCCCC(=O)NCc3ccccn3)c(=O)[nH]c2c1`, the cytotoxicity was 2.9%.

Regarding `COc1ccc(CNC(=O)CSc2nc3nc(C)cc(C)n3n2)cc1`, the cytotoxicity is 1.6%.

On to `Clc1ccc(-c2nnc(-c3ccc(Br)o3)o2)c(Cl)c1`, for which the cytotoxicity is 19.1%.

With `Cc1ccc(C2c3c(-c4ccccc4O)n[nH]c3C(=O)N2Cc2ccncc2)cc1` (stereo not given), the cytotoxicity was 8.5%.

For `CCOC(=O)C1CCCN(Cc2cc(OC)c(O)c(OC)c2)C1` (stereo not given), the cytotoxicity was -5.4%.

`COCCCNC(=O)c1c(N)n(/N=C/c2cccnc2)c2nc3ccccc3nc12`: the cytotoxicity was 22.5%.

Regarding `CC(Oc1ccc(Cl)cc1Cl)c1nc(-c2ccc(NC(=O)c3cccnc3)cc2)no1` (stereo not given), the cytotoxicity was 59.3% (active).

Turning to `CC(C)Cc1nc(N2CCOCC2)c(C#N)c2c1CCC2`, the cytotoxicity is 64.8% (active).

Regarding `CSCCOC(=O)c1[nH]c2c(c1C)C(=O)CC(c1ccco1)C2` (stereo not given), the cytotoxicity was 59.3% (active).

Consider `O=S(=O)(c1ccc(Nc2ccc3c(c2)OCO3)nc1)N1CCOCC1`, for which the cytotoxicity is -0.1%.

`Cc1occc1-c1nnc(SCc2nc3ccccc3c(=O)n2CC#N)n1C`: the cytotoxicity was -5.4%.

In the case of `NC1=NC2(CCN(Cc3ccccc3)CC2)n2c(nc3ccccc32)N1`, the cytotoxicity was 1%.

Take `Cc1cc(C(=O)NCCCN2CCOCC2)n(-c2ccccc2)n1`: the cytotoxicity is -11.4%.

In the case of `Cn1c(=O)[nH]c(=O)c2c1nc(N1CCOCC1)n2CC(O)COc1ccccc1` (stereo not given), the cytotoxicity is -14.2%.

As for `CCN(CCNC(=O)C1CCCN(Cc2nc(-c3ccc(OC)cc3)oc2C)C1)c1ccccc1` (stereo not given), the cytotoxicity was 62.7% (active).

Consider `COc1cc(C2c3c(n[nH]c3C)C(=O)N2c2ccc(Br)cc2)ccc1O` (stereo not given), for which the cytotoxicity is 37.4%.

With `CCc1nc2ccccc2c(C(=O)OCC(=O)Nc2ccc(S(=O)(=O)N3CCOCC3)cc2)c1C`, the cytotoxicity is 43.3%.

On to `COc1ccccc1N1CCN(C(=O)c2nn(-c3ccccc3OC)c(=O)c3ccccc23)CC1`, for which the cytotoxicity was 4.9%.

For `COc1cccc2[nH]c3c(N4CCN(Cc5ccc6c(c5)OCO6)CC4)ncnc3c12`, the cytotoxicity was 44.8%.

Take `COc1ccc(C2C(C#N)=C(SC)NC3=C2C(=O)CC(C)(C)C3)cc1` (stereo not given): the cytotoxicity is -1.7%.

Consider `Cn1cnc2c(N3CCCCC3)nccc21`, for which the cytotoxicity is 3.7%.

For `CCCn1nc(NC(=O)c2cccs2)c2cc3cc(OC)ccc3nc21`, the cytotoxicity was -25.3%.

As for `CCCOC(=O)CCCCC1SCC(NC(=O)OC)C1NC(=O)OC` (stereo not given), the cytotoxicity is 5.4%.

In the case of `CCc1nc(SCc2ccccn2)c2c(=O)n(C)c(=O)n(C)c2n1`, the cytotoxicity is -2.5%.

`COc1ccccc1NC(=O)N(Cc1ccco1)Cc1cc2ccc(C)c(C)c2[nH]c1=O`: the cytotoxicity was 63.7% (active).

For `Cc1cccc(N2CCN(C(=O)C3CCCN(S(=O)(=O)c4cccc5cccnc45)C3)CC2)c1C` (stereo not given), the cytotoxicity was 24.5%.

For the compound `O=S(=O)(NCc1cn2ccsc2n1)c1ccc2c(c1)OCCO2`, the cytotoxicity is 4.2%.

With `O=C(Nc1ccc(F)c(Cl)c1)c1ccc2c(=O)n3c(nc2c1)CCCCC3`, the cytotoxicity is -3.7%.

For the compound `COc1ccc(C)cc1N(CC(=O)NC1CCCC1)C(=O)CCC(=O)Nc1cc(C)on1`, the cytotoxicity was -5.7%.

On to `CCOC(=O)c1[nH]c2c(c1C)C(=O)CC(c1ccc(OCC)c(OC)c1)C2` (stereo not given), for which the cytotoxicity was -1.2%.

For `O=C(CSCc1ccccc1)NC1CCSC1=O` (stereo not given), the cytotoxicity is 11.9%.

As to `O=C(CCN1C(=O)C2C3C=CC(C3)C2C1=O)NCc1cccnc1` (stereo not given), the cytotoxicity is -6.8%.

Regarding `Cn1c(-c2ccc3c(c2)OCO3)cnc1N`, the cytotoxicity is 8.4%.

For the compound `CCn1c(=N)n(CC(O)COc2cccc(C)c2)c2ccccc21` (stereo not given), the cytotoxicity was 23.6%.
